# Reference: the supplement of paper PMC3334620
# Over roughly 33,000 sequences, “E-score (-0.5 to 0.5)” has its median near -0.012; the highest 2% begin near 0.27. The sample as a whole holds a higher share of the highest values than the screen did.
# Target: T1, Vhr1 (UniProt P40522)
# T1 sequence: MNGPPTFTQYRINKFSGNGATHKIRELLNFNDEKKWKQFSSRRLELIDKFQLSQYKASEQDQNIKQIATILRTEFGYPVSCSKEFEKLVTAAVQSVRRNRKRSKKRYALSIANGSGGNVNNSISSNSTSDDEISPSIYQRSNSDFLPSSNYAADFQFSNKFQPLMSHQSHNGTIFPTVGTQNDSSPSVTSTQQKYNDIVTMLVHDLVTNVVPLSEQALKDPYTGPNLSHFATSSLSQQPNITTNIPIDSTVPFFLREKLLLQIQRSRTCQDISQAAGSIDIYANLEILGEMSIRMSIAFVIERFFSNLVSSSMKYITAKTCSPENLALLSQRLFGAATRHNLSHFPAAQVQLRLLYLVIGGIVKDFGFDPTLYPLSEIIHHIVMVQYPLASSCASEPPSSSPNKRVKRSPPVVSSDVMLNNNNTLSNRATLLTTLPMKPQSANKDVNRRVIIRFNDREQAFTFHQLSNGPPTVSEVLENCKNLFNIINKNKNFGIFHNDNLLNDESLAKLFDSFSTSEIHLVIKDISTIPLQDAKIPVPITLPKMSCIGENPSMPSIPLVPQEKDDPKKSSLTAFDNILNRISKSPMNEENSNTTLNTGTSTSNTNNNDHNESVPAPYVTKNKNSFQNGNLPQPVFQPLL
# Assay: PBM E-score (8-mer binding enrichment) (E-score (-0.5 to 0.5)); higher = stronger / more preferred TF binding
# Details: protein concentration: 200 nM; construct: GST-full length
# Summary of the method: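 Bound GST-tagged yeast transcription factors, applied at about 100-200 nM to double-stranded universal all-10-mer Agilent arrays, were detected with fluorescent anti-GST. Scans were normalised with masliner. A modified Wilcoxon-Mann-Whitney statistic, the E-score, was assigned to each ungapped eight-base word pooled with its reverse complement by the Universal PBM Analysis Suite.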
row,Sequence,PBM E-score
1,CCCATGAG,0.227
2,ATGATTGC,0.345
3,ACTCGCGC,0.273
4,CCTCACAG,0.0151
5,GCGACTCA,0.477
6,AGGGTCAC,-0.0656
7,GGTGCACA,0.0381
8,GGAAGAAC,0.0668
9,GCAGTCAC,0.353
10,GTTGACTA,0.261
11,AGTTTGAT,0.0522
12,GTAGCTCA,0.0143
13,GACTCCGC,0.38
14,CATCACCA,0.167
15,CATCATCA,-0.0217
16,CCCAATCG,-0.00353
17,ATCAATCA,0.248
18,CGTCAGGC,-0.213
19,GAGGTTAC,0.0302
20,CCGGAGTC,0.421
21,CATCATGG,0.152
22,CACCCTGA,0.245

row,Sequence,PBM E-score
1,CGCACCAA,0.143
2,AGTCTTGC,0.0289
3,AGACTGTG,-0.0209
4,ACTCACAT,0.286
5,AGAGTCGG,0.329
6,CCACTCCA,0.0742
7,CAGTCATG,0.406
8,CATGGCTA,0.224
9,TCCCGCCA,0.0546
10,ATTACTCC,0.0722
11,AAGTCAGA,0.0614
12,CGGAATAA,-0.0766
13,CACACACG,0.272
14,AATGATGA,0.163
15,ACCGATGA,0.00055
16,CCTTCTGA,-0.149
17,AGTACACA,0.284
18,GTACCCGA,-0.161
19,ACCCACCA,0.296
20,TCAGAACA,0.00034
21,ACTTAGGA,-0.198
22,GAGTCGCC,0.424

row,Sequence,PBM E-score
1,TGATTCCA,0.364
2,CAGAAGAG,-0.189
3,ACGTGACT,0.41
4,ATTACTGC,0.206
5,GGAGTCGA,0.122
6,CGTCATCC,0.0455
7,ACTAATCG,0.251
8,AGAGTCAC,0.43
9,GAGTGTGC,0.0366
10,CAAAATCC,0.096
11,ATTGCTTG,-0.00443
12,CGAGTCAC,0.467
13,CATTAGCA,-0.152
14,GTTCTTGA,-0.0686
15,GGAATACA,0.0161
16,CGATTCCA,0.0812
17,ACGCGATG,0.148
18,ATGGTATG,0.00124
19,CCGCGCGA,0.22
20,CATGGTAA,-0.0174
21,AGTGACGG,0.00494
22,TAATCAAA,0.101

row,Sequence,PBM E-score
1,CCGTGGCG,0.189
2,GTAGGCGA,0.097
3,GAGACTAA,-0.00777
4,AGGTGGAG,-0.191
5,ATAAGAAG,-0.11
6,CGTCACCC,-0.047
7,GTGGGACA,0.0875
8,CCACACCA,0.141
9,CATGAGAG,0.147
10,GCTGCGCC,0.0437
11,CACCCGAC,0.0689
12,GCGAGTCA,0.455
13,GAAACTTA,-0.0802
14,ACCCCACC,0.385
15,CGGTCATA,-0.0676
16,AACGGGCC,-0.204
17,AGTGATTC,0.285
18,AAATCATA,0.227
19,GCAATGAC,0.103
20,CCCAGGCA,0.0398
